Mcl1 Bid PPI: disrupts binding of human Mcl-1 to Bid peptide; AID 1021; inhibition, % at 21.7 µM; 220,000 tested, 0.97% active; TR-FRET Mcl-1/Bid-Dy647 peptide binding, 1536-well;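 active = compounds that cut the binding signal by more than half at the single screening dose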;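 also: His-tagged Mcl-1 with europium anti-His antibody binding Bid BH3 peptide; 0% = Mcl-1 plus peptide wells and 100% = peptide-only wells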
Mcl1-Noxa inh: Mcl-1/Noxa interaction inhibition; Q07820; TR-FRET Mcl-1/Noxa peptide binding, 2 h; inhibition, % at 21.7 µM; 220,000 tested, 1.5% active;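 active = compounds that cut the protein-peptide binding signal by more than 50% relative to plate controls in a single-dose test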;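 also: His-tagged Mcl-1 with rhodamine Noxa BH3 peptide and terbium anti-His antibody; 0% = Mcl-1 plus Noxa peptide wells and 100% = peptide-only wells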
MCL1-BIM inh: MCL1-BIM-BH3 interaction inhibition (human). GST-MCL1 / FITC-Bim-BH3 fluorescence polarization. Q07820. 320,000 tested, 0.68% active. inhibition, % at 10.9 µM;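 active = inhibition above the mean inhibition of all tested compounds plus 3 SD, set per campaign, cut at about 40% in these data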;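 also: 0% = DMSO wells and 100% = unlabeled Bim-BH3 peptide control; higher means more loss of mP so more displacement of Bim peptide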
GLD-1 TGE inh: GLD-1-TGE RNA interaction inhibition (C. elegans); AID 2280; Q17339; purified GLD-1 + fluorescein TGE RNA, fluorescence polarization; 320,000 tested, 0.44% active; inhibition, % at 5.96 µM;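 active = percent inhibition above a per-plate cutoff, the plate mean of test compounds plus 3 SD, cut at about 30% in these data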;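 also: 0% = DMSO wells with GLD-1 and probe and 100% = wells lacking GLD-1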
Target sequence (Q17339 whole entry, looked up): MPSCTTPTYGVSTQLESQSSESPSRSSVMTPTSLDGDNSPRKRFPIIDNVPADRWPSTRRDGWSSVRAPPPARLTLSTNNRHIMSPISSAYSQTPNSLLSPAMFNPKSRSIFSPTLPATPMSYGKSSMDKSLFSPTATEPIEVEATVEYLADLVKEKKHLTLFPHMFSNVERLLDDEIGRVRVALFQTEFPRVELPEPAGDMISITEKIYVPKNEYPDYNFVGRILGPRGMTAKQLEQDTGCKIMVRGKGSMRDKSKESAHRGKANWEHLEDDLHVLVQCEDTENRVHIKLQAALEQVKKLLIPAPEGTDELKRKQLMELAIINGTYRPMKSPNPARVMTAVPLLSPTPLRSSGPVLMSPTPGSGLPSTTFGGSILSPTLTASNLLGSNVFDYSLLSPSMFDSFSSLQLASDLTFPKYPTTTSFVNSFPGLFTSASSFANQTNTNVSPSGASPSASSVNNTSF
Bim-Mcl-1: disrupts Bim peptide binding to human Mcl-1 | Bead-based flow cytometry, Bim peptide-Mcl-1 binding | AID 1009 | Q07820 | 190,000 tested, 0.1% active | inhibition, % at 10 µM; in the data active = inhibition above about 40%;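 also: 0% = no compound tracer wells and 100% = peptide blocker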
BCLXL inh: inhibitors of human Bcl-xL. GST-Bcl-xL / FITC-Bim BH3 peptide fluorescence polarization. inhibition, % at 10.9 µM. 320,000 tested, 0.7% active;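 active = inhibition above the mean of all tested compounds plus 3 SD, cutoff set per campaign, cut at about 30% in these data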;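 also: 0% = DMSO wells and 100% = unlabeled Bim-BH3 peptide competitor; inhibitors lower millipolarization by displacing the labeled peptide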
Target sequence (Q07817 whole entry, looked up): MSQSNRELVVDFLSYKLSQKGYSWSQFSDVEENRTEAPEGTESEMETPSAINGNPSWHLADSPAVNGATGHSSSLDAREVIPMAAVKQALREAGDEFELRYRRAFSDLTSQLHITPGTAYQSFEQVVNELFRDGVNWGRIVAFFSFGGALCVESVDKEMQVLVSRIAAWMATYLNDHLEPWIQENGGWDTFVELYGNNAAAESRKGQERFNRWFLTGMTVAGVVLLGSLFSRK
Numbers without * were called inactive; · = no result given. A selection: hits, their analogues and other compounds. The true share with any hit is near 2.3%.

SMILES	Mcl1 Bid PPI	Mcl1-Noxa inh	MCL1-BIM inh	GLD-1 TGE inh	Bim-Mcl-1	BCLXL inh
CCOCCCNC(=O)c1ccc(Cn2c(=S)[nH]c3c([nH]c4ccc(OC)cc43)c2=O)cc1	-27.4	56.2*	-23.1	1.8	3.0	-28.3
C/C=C\C=C/C(=O)Nc1cccc(C2=NOC3(C2)C[C@@H](C(N)=O)N(C(=O)/C=C/C=C\C)C3)c1 (stereo partly specified)	-45.4	54.3*	19.1	-2.8	·	10.2
Oc1[nH]c2ccccc2c1N=Nc1ccccc1	-12.0	5.4	20.6	70.3*	·	40.7*
Cc1cc(=O)[nH]c(SCC(=O)Nc2ccc(C(=O)O)cc2)n1	4.9	17.3	-2.8	6.4	0.0	-3.0
CCOc1cc(C2CC(=O)N3CN(C4CCCCC4)CSC3=C2C#N)ccc1O (stereo unspecified)	-39.6	57.0*	5.4	-2.4	-4.0	3.7
COc1ccc2ccccc2c1C1CC(=O)N2CN(C3CCCCC3)CSC2=C1C#N (stereo unspecified)	-6.3	62.6*	-18.8	-5.0	-8.0	-25.1
COc1ccc(N2CCC(CNC(=O)Nc3ccc(C)c(C)c3)C2)cc1 (stereo unspecified)	3.2	101.0*	9.3	1.9	-4.0	11.2
O=C(NNC(=O)c1nn(-c2ccc(F)cc2)ccc1=O)c1ccc(C(F)(F)F)cc1	-29.2	-7.7	7.0	-0.1	·	-0.2
CCOc1ccc(N2CC(O)=C(c3nc4ccccc4c(=O)[nH]3)C2=N)cc1	56.8*	47.7	-2.0	8.5	0.0	4.6
COc1ccc(/C=C2\SC(=O)N(CCC(=O)Nc3ccc(S(=O)(=O)Nc4nccs4)cc3)C2=O)cc1	22.7	93.2*	0.8	7.1	-2.0	2.2
Cc1cc(NC(=O)c2ccc3c(c2)C(=O)N(C(C)(C)C)C3=O)no1	-55.3	0.6	6.4	-4.4	-4.0	3.7
CCOc1cc(C2C3=C(CCCC3=O)NC3=C2C(=O)CCC3)ccc1OCCO	-50.3	5.1	26.8	17.2	-2.0	29.9
O=C1S/C(=C\c2ccc(O)c([N+](=O)[O-])c2)C(=O)N1c1ccccc1Cl	-1.2	15.8	-7.3	1.5	0.0	3.6
O=C(Nc1ccccc1O)c1ccc(NC(=O)C2CC2)cc1	·	·	0.7	-3.4	·	3.5
O=C(N/N=C/C(Cl)=C/c1ccc([N+](=O)[O-])cc1)C(=O)Nc1ccccc1C(=O)O	-1.5	55.7*	7.5	-11.1	·	4.0
COC(=O)C1=C(C)NC2=C(C1c1ccc(O)cc1)S(=O)(=O)c1ccccc12 (stereo unspecified)	-11.3	-3.1	8.3	0.7	0.0	6.2
Cc1cc(/C=N/NC(=O)c2ccncc2)c(C)n1-c1ccccc1	-23.0	17.6	-1.8	3.5	-4.0	-3.3
COc1ccc2[nH]c3c(=O)n(Cc4ccc(C(=O)NCC5CCCO5)cc4)c(=S)[nH]c3c2c1 (stereo unspecified)	-31.4	61.7*	-21.3	1.1	-1.0	-23.4
O=C(C1=C[C@@H](c2ccc(C(F)(F)F)cc2)C[C@@H](OCc2ccc(CO)cc2)O1)N1CCN(Cc2ccccc2)CC1	-14.7	80.9*	8.4	9.7	0.0	8.0
CCc1ccccc1N(CC(=O)NCCc1ccccc1)C(=O)CCC(=O)Nc1ccccn1	·	·	7.6	11.3	·	8.0
CC(=O)Nc1ccc(NC(=O)COC(=O)c2c3c(nc4ccccc24)CCN(Cc2ccccc2)C3)cc1	-14.4	2.1	-1.4	-2.6	-3.0	7.9
COc1ccc2cc(C3(C)NC(=O)N(CC(=O)NCCC4=CCCCC4)C3=O)ccc2c1 (stereo unspecified)	-5.0	9.8	-1.8	1.7	4.0	-1.9
CCOC(=O)C1=C(O)/C(=C\c2ccc(CNS(=O)(=O)c3ccc(Br)cc3)o2)N=C1C	-65.2	57.0*	37.1	11.6	-1.0	28.5
CN1C(=O)/C(=C/c2ccccc2OCc2cccc(F)c2)NC1=S	77.7*	5.3	8.8	8.2	-3.0	-2.2
COc1ccc(C(=O)/C=C/C(=O)N(CC(=O)NC2CCCCC2)Cc2cccs2)c(O)c1	38.1	43.0	-5.4	5.0	-1.0	-2.2
SMILES	Mcl1 Bid PPI	Mcl1-Noxa inh	MCL1-BIM inh	GLD-1 TGE inh	Bim-Mcl-1	BCLXL inh
CCOC(=O)[C@@H]1[C@H]2COc3ccc(Br)cc3[C@@H]2N2C(=O)N(c3ccc(C(F)(F)F)cc3)C(=O)[C@]12C	·	·	5.2	5.1	·	3.7
Cc1ccc(C(=O)C(C(=O)/C=C/c2ccccc2)=C2SCCCS2)cc1	2.6	2.1	9.5	0.5	58.0*	6.2
Cc1sc(NC(=O)c2ccccc2)c(C(=O)N2CCN(C)CC2)c1C	86.4*	37.9	-2.6	2.1	0.0	-0.3
CC1OC(OCC2OC(Oc3c(-c4ccc(O)cc4)oc4cc(O)cc(O)c4c3=O)C(O)C(O)C2O)C(O)C(O)C1O (stereo unspecified)	-7.3	54.1*	14.1	6.9	0.0	5.7
CCOC(=O)c1c(C)[nH]c(C)c1C(=O)COC(=O)/C=C/c1cccc(C(F)(F)F)c1	-31.6	6.0	0.6	13.3	0.0	2.1
Nc1ccccc1NC(=O)c1ccccc1	-24.7	2.9	0.0	0.1	-3.0	-1.5
Oc1ccc(Nc2nc(NCC3CCCO3)c3ccccc3n2)cc1 (stereo unspecified)	-32.1	54.6*	·	·	0.0	·
O=C1/C(=C\c2ccco2)SC(=S)N1C1CCCCC1	·	·	18.7	-1.6	·	3.3
COc1cc(/C=N/NC(=O)CCOc2ccccc2C)cc(Br)c1O	-29.6	66.8*	11.9	-7.1	-1.0	1.0
COc1ccc(C(=O)NC(=S)SCC(=O)O)cc1	-11.1	13.4	-0.8	-4.3	·	0.8
O=C(Cc1sc(-c2ccccc2Cl)nc1-c1ccccc1)Nc1ccccc1	83.5*	-29.0	1.4	5.3	6.0	1.1
CC1(OC(=O)CCc2ccccc2)C(=O)C=C2C=C(C3CC3)OC=C2C1=O (stereo unspecified)	·	·	45.4*	32.8*	·	38.7*
N#Cc1ccc(-c2cccnc2)nc1SCC(=O)Nc1sc2c(c1C#N)CCC2	40.3	60.3*	-50.8	-27.9	1.0	-23.4
CCn1c(C(=O)NC(C)c2ccc3c(c2)OCCO3)cc2sccc21 (stereo unspecified)	-22.5	-17.3	-1.6	3.2	0.0	4.1
CC1CN(C(=O)N2c3ccccc3Sc3ccccc32)C(C)CC1=O (stereo unspecified)	-17.6	70.2*	3.7	-0.1	-2.0	5.9
CCOC(=O)N1CCc2c(sc3c2C(=O)NC(c2ccccc2)N3)C1 (stereo unspecified)	-68.0	19.3	25.2	6.3	-2.0	27.7
Cc1ccc(OCCCC(=O)Nc2ccccc2C(F)(F)F)cc1	-9.7	73.6*	6.2	7.6	-4.0	5.1
COc1ccc(NC(=O)N2CCCC2C(=O)Nc2cccc(C)c2C)cc1 (stereo unspecified)	·	·	8.9	-3.3	·	8.8
Cc1ccc2nc(-c3ccc(N4C(=NC(=O)CCC(=O)O)SC5CS(=O)(=O)CC54)cc3)sc2c1 (stereo unspecified)	-10.6	54.6*	6.7	-2.9	-6.0	9.4
Cc1cc(C)c2c(n1)sc1c(=O)[nH]c(SCc3ccccc3)nc12	2.5	7.0	1.7	0.9	-2.0	-1.2
C=CCn1c(O)c(N=NC(=O)CNC(=O)c2cccs2)c2ccccc21	-32.5	20.2	6.2	3.6	0.0	3.4
CC(C)c1nnc(NC(=O)CSc2ncn[nH]2)s1	-3.4	53.3*	9.8	2.5	-9.0	-1.7
CCc1ccc(NC(=O)c2ccnc(C(C)(C)C)c2)cc1	101.3*	-2.1	7.4	5.2	1.0	-0.9
